High-throughput results (PubChem)
rCAG binder – molecules binding r(CAG) RNA repeats | actives 1.3% (n = 370,000) | inhibition, % at 3 µM | r(CAG) RNA repeat, TO-PRO-1 dye displacement fluorescence;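 active means inhibition above the plate cutoff, the mean of all test compounds on that plate plus 3 SD, cut at about 35% in these data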;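 further: higher means more dye released from RNA so lower well fluorescence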
bovine MsrA act – bovine methionine sulfoxide reductase A activation; purified bovine MsrA, absorbance read-out; activation, % at 10.6 µM; actives 0.3% (n = 360,000); AID 602163; in the data active means activation above about 7.5%
MsrA inhibitor – bovine MsrA inhibition; purified bovine MsrA, absorbance read-out; actives 0.75% (n = 360,000); inhibition, % at 15.5 µM; in the data active means inhibition above about 4.5%
NadD inh – NadD (S. aureus) enzyme inhibition | purified NadD enzyme, colorimetric absorbance read-out | inhibition, % at 20 µM | actives 0.78% (n = 360,000); in the data active means inhibition above about 26%
NadD conf – confirmation of Staphylococcus aureus NadD inhibitors; shares compounds with NadD inh; purified S. aureus NadD, colorimetric enzyme assay; inhibition, % at 20 µM; actives 13% (n = 2,000); AID 624309; in the data active means inhibition mostly above about 42%, no sharp cut-off; inactive means mostly below about 42%
Hits are given with their value; – = inactive; · = not tested or not shown. A selection: hits, their analogues and other compounds. The true share with any hit is near 2.7%.

SMILES	rCAG binder	bovine MsrA act	MsrA inhibitor	NadD inh	NadD conf
CC(C)NC(=O)Cn1nnc(-c2ccccc2)c1COc1ccc2ccccc2c1	–	–	–	–	·
CCOC(=O)c1cnc(-n2nc(C)cc2C)nc1NNc1nc(C)cc(C)n1	–	–	–	–	·
NC(CSC1(c2ccc(Cl)cc2)c2ccccc2-c2ccccc21)C(=O)O (centres undefined)	–	–	–	41	57
Cc1ccc([N+](=O)[O-])cc1-c1ccc(/C=N/NC(=O)c2cc3c(ccc4ccccc43)o2)o1	–	–	–	33	–
CC1CN(c2ccccn2)C(C)CN1C(=S)Nc1ccccc1 (centres undefined)	–	–	–	–	·
C=CCOc1ccc(C2/C(=C(/O)c3ccc4c(c3)CC(C)O4)C(=O)C(=O)N2CCCN2CCOCC2)cc1 (centres undefined)	–	–	–	29	–
Cc1cc(C)n2nc(C(=O)N/N=C/c3c4ccccc4cc4ccccc34)nc2n1	–	–	–	29.1	–
O=C(COC(=O)CNC(=O)C1CCCCC1)Nc1ccccc1Cl	–	–	–	–	·
O=C1NC[C@H](Cc2ccc(O)cc2)N(C[C@@H]2CCCN2C[C@H](Cc2ccccc2)N2C[C@H](Cc3ccc(O)cc3)N(CC3CCCCCC3)C(=O)C2=O)C1=O	–	–	–	39	–
COc1ccc(NC(=O)N(C)C[C@H]2Oc3ccc(NC(=O)c4ccncc4)cc3C(=O)N([C@H](C)CO)C[C@@H]2C)cc1	–	–	–	40	41
COc1ccccc1CCn1cnc(-c2ccccc2OC)c1C(C)C	–	·	–	·	·
O=C(CCC(C(=O)c1ccccc1)c1ccccc1)c1ccccc1 (centres undefined)	–	–	–	–	·
O=C(c1ccccc1NS(=O)(=O)c1ccccc1[N+](=O)[O-])N1CCOCC1	–	–	–	–	·
COc1ccc(C2(SCC(N)C(=O)O)c3ccccc3-c3ccccc32)cc1 (centres undefined)	–	–	–	36	–
Cc1cc(C)cc(-n2ccnc2SCC(=O)O)c1	–	–	–	–	·
C=CCNC(=O)C1CC1(c1cccc(C)c1)c1cccc(C)c1 (centres undefined)	–	–	–	–	·
CCOC(=O)c1sc(S(C)(=O)=O)c2c1CCc1conc1-2	–	–	–	–	·
Cc1cccc(C)c1NC(=O)COC(=O)c1c2c(nc3ccccc13)/C(=C\c1ccc3c(c1)OCO3)CCC2	–	–	–	48	–
COc1ccc(C(CNC(=O)c2ccc(OCc3csc(C)n3)cc2)N2CCCC2)cc1 (centres undefined)	–	–	–	–	·
CCc1ccc(/C=C2/SC(=S)N(CCCC(=O)Nc3ccccc3C(=O)O)C2=O)cc1	–	–	–	–	·
COc1cc(C#Cc2c(-c3cncn3C)n(C)c3ccc(-c4ccc5cc[nH]c5c4)cc23)cc(OC)c1	–	–	–	39	–
CCOC(=O)[C@@]12CCC3=C1N(CCC3)C(=O)[C@H](CC(=O)NCCCOC)C2	–	·	·	·	·
CCOc1c(Cl)cc(CNc2ccc(N3CCCC3)cc2)cc1OC	–	–	–	32.7	–
O=C(COc1ccc(/C=N/NC(=O)c2ccc(O)cc2)cc1)Nc1cccc([N+](=O)[O-])c1	–	–	–	28.4	–
C=CCn1c(=NC(=O)c2ccc(S(=O)(=O)N3CCc4ccccc4C3)cc2)sc2cc(S(N)(=O)=O)ccc21	–	–	–	32	–
SMILES	rCAG binder	bovine MsrA act	MsrA inhibitor	NadD inh	NadD conf
Cc1ccc(-c2ccc(/C=N\NC(=O)c3cc4c(ccc5ccccc54)o3)o2)cc1[N+](=O)[O-]	–	–	–	45	–
COc1ccc(Cc2c(-c3ccco3)nc3ccc(Cl)cn23)c(C)c1	–	–	–	42	–
O=C(Cc1ccccc1)NN1C(=O)/C(=C/c2ccccc2C(=O)O)SC1=S	–	–	–	–	·
Cc1ncc(CO)c(CO)c1OCC(O)CN1CCN(c2ccc(F)cc2)CC1 (centres undefined)	–	–	–	–	·
Cc1ccc(-c2nc(NC(=O)CSc3cc(C)c4ccccc4n3)ns2)cc1	–	–	–	31	–
O=C1NC[C@H](Cc2ccccc2)N(C[C@H]2CCCN2C[C@H](Cc2ccc(O)cc2)N2C[C@H](Cc3ccc(O)cc3)N(CC3CCCCCC3)C(=O)C2=O)C1=O	–	–	–	33	–
Cc1ccc(C(=O)NCC(=O)NCC(c2cccs2)N2CCOCC2)cc1C (centres undefined)	–	–	–	–	·
Cc1cc(C(=O)CSc2nc3ccc(Cl)cc3[nH]2)c(C)n1C	–	–	–	34.1	–
CCOc1ccccc1NC(=O)c1ccc(OCC)c([N+](=O)[O-])c1	–	–	–	–	·
Cc1cc(NCCCCCCCNc2cc(C)nc3cc([N+](=O)[O-])ccc23)c2ccc([N+](=O)[O-])cc2n1	–	–	–	66	65
COCCn1c(C)cc(C2=NNC(=Nc3ccccc3F)SC2)c1C	–	–	–	38.1	–
Cc1cc(C)n2nc(-c3ccsc3-n3c(C)ccc3C)cc2n1	–	–	–	38.7	–
NC(=O)[C@@H]1CC2(CC(c3cccc(NC(=O)CC(c4ccccc4)c4ccccc4)c3)=NO2)CN1C(=O)c1ccc(Cl)cc1 (some centres undefined)	–	–	–	32	–
CCOc1ccc(C(=O)Nc2cccc(-c3cc4ccccc4oc3=O)c2)cc1[N+](=O)[O-]	–	–	–	36	–
CC(C)(C)C(=O)NNc1nc(-c2ccccc2)c2cc(Br)ccc2n1	–	–	–	–	·
CCOC(=O)c1cnc(-n2nc(C)cc2C)nc1NNc1nc(-c2ccccc2)cc(-c2ccccc2)n1	·	–	·	34.9	–
O=C(N/N=C/c1ccc(Cl)c([N+](=O)[O-])c1)c1cc(-c2ccc3c4c(cccc24)CC3)n[nH]1	–	–	–	51	–
COc1ccc(S(=O)(=O)N2CC=C(c3ccccc3)CC2)cc1OC	–	–	–	–	·
Cc1cc2cc(CNS(=O)(=O)c3ccc4ccccc4c3)ccc2n1C	–	–	–	35.1	–
N/C(=N\c1nc(CSc2ccc(Cl)cc2)cc(=O)[nH]1)Nc1cccc2ccccc12	–	–	–	27	–
COc1ccccc1NS(=O)(=O)c1cc(NC(=O)Nc2ccccc2)ccc1N1CCCCC1	–	–	–	35	–
CN(C)/C=N/c1ncc(C(=O)c2ccc(-c3ccccc3)cc2)s1	–	–	–	–	·
